This note sets out measurements from PubChem BioAssay.

Test [1] concerns Plasmodium falciparum Sir2 (PF13_0152, Sir2A). Kind of test: Plasmodium falciparum Sir2A binding compounds – biochemical, small-molecule microarray, 635 nm fluorescence, primary screen (AID 1098).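 Note: score merges spot fluorescence intensity with its signal-to-noise ratio.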 The following applies: fluorescence 635 nm, higher = more signal.
Test [2] in a line: probe aDKK1 binding to arrayed compounds – biochemical, biotinylated probe, 635/667 nm fluorescence, primary screen (AID 1099).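 Note: score merges 667nm spot fluorescence with signal to noise across triplicate slides.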 The following applies: small-molecule microarray, higher = more signal.
Test [3] in a line: probe aCHRDL2 binding to arrayed compounds – biochemical, biotinylated probe, 635/667 nm fluorescence, primary screen (AID 1100). The settings on record: small-molecule microarray, higher = more signal.
Test [4] can be described thus: change in splice reporter luminescence, either direction, cell-based, HEK293, spliceosome inhibition project, primary screen (AID 1101).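 Note: HEK293 cells carrying a splicing-competent luciferase reporter gene; test concentration not given here.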 The settings on record: HEK293 splicing luciferase reporter, 24 h, higher = more signal, called active from +8 up or from −8 down. A general note: Reporter assays use an easily measured gene product as a stand-in for the process of interest.

For test [5], the target named is Fibroblast growth factor 10 (Homo sapiens) (UniProt O15520). Kind of test: compounds binding fibroblast growth factor 10 – biochemical, small-molecule microarray, 635 nm fluorescence, primary screen (AID 1102). The settings on record: FGF10 binding, fluorescence 635 nm, higher = more signal.
Test [6] concerns glycogen synthase kinase-3 (GSK3A per assay name; protocol says GSK3B). In words: compounds binding glycogen synthase kinase-3 – biochemical, small-molecule microarray, 635 nm fluorescence, GSK3A, primary screen (AID 1103). Note: the record names both GSK3A and GSK3B. The settings on record: fluorescence 635 nm, higher = more signal.
The target in test [7] is Epidermal growth factor receptor (Homo sapiens) (UniProt P00533). Kind of test: compounds binding epidermal growth factor receptor – biochemical, small-molecule microarray, 635 nm fluorescence, primary screen (AID 1104).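 Note: score merges 667 nm emission intensity with spot signal to noise over triplicate slides.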 The following applies: EGFR binding, higher = more signal.
Test [8] has as its target Follistatin-related protein 3 (Homo sapiens) (UniProt O95633). In words: compounds binding follistatin-related protein 3 – biochemical, small-molecule microarray, 635 nm fluorescence, primary screen (AID 1105).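 Note: score merges emission near 667 nm and signal to noise per printed spot across three slides.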 The settings on record: FSTL3 binding, higher = more signal.
Test [9] addresses Dickkopf-related protein 1 (Homo sapiens) (UniProt O94907). Kind of test: small molecules binding DKK1 protein – biochemical, small-molecule microarray, 635 nm fluorescence scan, primary screen (AID 1106).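 Note: score merges emission near 667 nm with signal to noise over three replicate slides.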 The following applies: higher = more signal.
Test [10] concerns Inhibin beta A chain (activin A). Kind of test: small molecules binding activin A – biochemical, small-molecule microarray, 635 nm fluorescence scan, primary screen (AID 1107).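 Note: mouse activin A protein probed at 4.33 µg/mL on printed slides; score merges bound-protein fluorescence near 667 nm with spot signal-to-noise.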 The settings on record: INHBA, higher = more signal.
In test [11] the test system is Human papillomavirus type 1a protein E7 (residues 44-93). Kind of test: small molecules binding HPV E7 44-93 – biochemical, small-molecule microarray, residues 44-93, 635 nm fluorescence, primary screen (AID 1108).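 Note: E7 fragment applied at 1 µg/mL in TBST for 1 h at 4 C; score combines spot fluorescence with its signal to noise ratio.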 The following applies: fluorescence 635 nm, higher = more signal.
Test [12] can be described thus: hepatitis C replication reporter changes, two-sided – Huh7 cells, luciferase reporter, HCV replication inhibitor project, primary screen (AID 1109).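 Note: huh7 hepatoma cells harbouring a luciferase neomycin HCV replicon reporter; luciferase luminescence as measure of HCV replicon replication; test concentration not given here.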 The settings on record: Huh7 HCV replicon luciferase reporter, 48 h; higher = more signal.
Test [13] addresses Left-right determination factor 2 (Homo sapiens) (UniProt O00292). Kind of test: small molecules binding LEFTY2 protein – biochemical, small-molecule microarray, 635 nm fluorescence scan, primary screen (AID 1110). The following applies: higher = more signal.
In test [14] the target is Calmodulin-1 (Homo sapiens) (UniProt P0DP23). Kind of test: small molecules binding calmodulin-1 with EGTA – biochemical, small-molecule microarray, Cy5-labelled CALM1, profiling panel (AID 1111).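 Note: labelled calmodulin applied in Tris saline Tween buffer holding calcium plus EGTA and DTT.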 The settings on record: Cy5-CALM1 binding fluorescence, higher = more signal.
For test [15] the target is unchanged. Kind of test: small molecules binding Ca-loaded calmodulin-1 – biochemical, small-molecule microarray, Cy5-labelled CALM1, plus calcium, artefact control for SMM control-protein annotation, profiling panel (AID 1112).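 Note: score merges spot fluorescence with signal to noise from triplicate slides.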 The following applies: Cy5-CALM1 binding fluorescence, higher = more signal.
A short description of test [16]: probe aWnt5a binding to arrayed compounds – biochemical, biotinylated probe, 635/667 nm fluorescence, primary screen (AID 1113).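 Note: score merges 667 nm fluorescence intensity with signal-to-noise per printed feature.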 The settings on record: small-molecule microarray, higher = more signal.
Test [17] is described as follows: probe aShh binding to arrayed compounds – biochemical, biotinylated probe, 635/667 nm fluorescence, primary screen (AID 1114).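 Note: probe is biotin-labelled aShh protein from a stem cell growth factor screen; measures binding of labelled protein to compounds printed on the slide; score merges feature fluorescence at 667 nm with signal-to-noise.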 The settings on record: small-molecule microarray, higher = more signal.
Test [18] in a line: probe aNog binding to arrayed compounds – biochemical, biotinylated probe, 635/667 nm fluorescence, primary screen (AID 1115).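 Note: probe is biotinylated aNog protein used at 0.15 µg/mL for 1 h at 4 C; z-score combines 667 nm fluorescence of each spot with its signal to noise.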 The settings on record: small-molecule microarray, higher = more signal.
Test [19] has as its target Torsin-1A-interacting protein 1 (Homo sapiens) (UniProt Q5JTV8). Kind of test: compound microarray binding of lysate hLAP1 – cell lysate, small-molecule microarray, COS7 lysate, 635/667 nm fluorescence, primary screen (AID 1116). The settings on record: 635 nm fluorescence, higher = more signal.
In test [20] the target is Alpha-bungarotoxin (Bungarus multicinctus) (UniProt P60615). Kind of test: compounds binding labelled alpha-BTX control protein – biochemical, small-molecule microarray, Alexa647 label, 635/667 nm fluorescence, artefact control for SMM control protein annotation, profiling panel (AID 1117). The following applies: alpha-BTX-A647 binding fluorescence, higher = more signal.

Calls of active or inactive are those of the source.

Epidermal growth factor receptor (Homo sapiens), sequence (P00533 whole entry, looked up): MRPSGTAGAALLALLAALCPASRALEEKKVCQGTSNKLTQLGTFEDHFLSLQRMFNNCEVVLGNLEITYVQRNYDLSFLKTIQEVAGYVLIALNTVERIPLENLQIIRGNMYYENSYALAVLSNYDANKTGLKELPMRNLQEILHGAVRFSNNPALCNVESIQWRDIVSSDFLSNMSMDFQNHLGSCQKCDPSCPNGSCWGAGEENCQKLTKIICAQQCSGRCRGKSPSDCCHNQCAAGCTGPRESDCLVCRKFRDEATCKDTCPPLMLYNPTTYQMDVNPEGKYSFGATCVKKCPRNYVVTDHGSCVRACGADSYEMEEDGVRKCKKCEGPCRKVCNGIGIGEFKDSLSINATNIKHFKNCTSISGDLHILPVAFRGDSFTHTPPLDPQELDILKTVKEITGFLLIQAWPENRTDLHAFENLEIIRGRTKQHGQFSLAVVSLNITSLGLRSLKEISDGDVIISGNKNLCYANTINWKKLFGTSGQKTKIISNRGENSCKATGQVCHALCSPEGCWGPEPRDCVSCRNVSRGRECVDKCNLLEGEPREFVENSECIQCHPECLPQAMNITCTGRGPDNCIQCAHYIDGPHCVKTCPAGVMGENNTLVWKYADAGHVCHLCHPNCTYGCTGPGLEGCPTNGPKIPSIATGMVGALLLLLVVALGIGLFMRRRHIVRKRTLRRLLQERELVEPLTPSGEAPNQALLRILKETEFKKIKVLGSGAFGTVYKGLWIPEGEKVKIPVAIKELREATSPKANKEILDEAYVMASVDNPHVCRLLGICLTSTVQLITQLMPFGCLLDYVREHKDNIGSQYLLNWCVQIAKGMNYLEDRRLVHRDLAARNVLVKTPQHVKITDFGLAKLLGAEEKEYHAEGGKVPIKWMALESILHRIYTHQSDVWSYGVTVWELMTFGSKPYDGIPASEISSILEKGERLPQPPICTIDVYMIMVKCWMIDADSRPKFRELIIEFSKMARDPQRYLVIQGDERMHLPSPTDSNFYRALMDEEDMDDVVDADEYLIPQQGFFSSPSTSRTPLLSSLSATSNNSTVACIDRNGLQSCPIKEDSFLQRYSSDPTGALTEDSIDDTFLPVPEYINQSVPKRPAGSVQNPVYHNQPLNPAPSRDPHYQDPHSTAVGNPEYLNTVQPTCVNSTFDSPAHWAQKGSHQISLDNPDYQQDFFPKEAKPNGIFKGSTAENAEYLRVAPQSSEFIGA
Torsin-1A-interacting protein 1 (Homo sapiens), sequence (Q5JTV8 whole entry, looked up): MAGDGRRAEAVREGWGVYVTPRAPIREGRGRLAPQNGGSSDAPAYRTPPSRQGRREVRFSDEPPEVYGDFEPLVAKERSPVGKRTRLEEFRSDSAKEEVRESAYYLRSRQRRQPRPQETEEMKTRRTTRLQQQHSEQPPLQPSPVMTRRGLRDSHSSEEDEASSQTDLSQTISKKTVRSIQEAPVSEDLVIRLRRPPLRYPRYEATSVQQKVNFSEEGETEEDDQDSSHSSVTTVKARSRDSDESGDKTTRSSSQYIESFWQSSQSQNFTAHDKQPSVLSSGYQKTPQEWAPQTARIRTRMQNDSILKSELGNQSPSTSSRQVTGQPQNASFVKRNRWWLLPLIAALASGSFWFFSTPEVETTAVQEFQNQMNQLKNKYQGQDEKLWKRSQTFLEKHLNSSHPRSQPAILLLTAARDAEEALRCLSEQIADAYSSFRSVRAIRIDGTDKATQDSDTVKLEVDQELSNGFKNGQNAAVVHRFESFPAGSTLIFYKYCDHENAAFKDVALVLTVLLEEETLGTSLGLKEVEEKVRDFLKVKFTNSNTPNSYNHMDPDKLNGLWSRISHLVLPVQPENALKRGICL
Dickkopf-related protein 1 (Homo sapiens), sequence (O94907 whole entry, looked up): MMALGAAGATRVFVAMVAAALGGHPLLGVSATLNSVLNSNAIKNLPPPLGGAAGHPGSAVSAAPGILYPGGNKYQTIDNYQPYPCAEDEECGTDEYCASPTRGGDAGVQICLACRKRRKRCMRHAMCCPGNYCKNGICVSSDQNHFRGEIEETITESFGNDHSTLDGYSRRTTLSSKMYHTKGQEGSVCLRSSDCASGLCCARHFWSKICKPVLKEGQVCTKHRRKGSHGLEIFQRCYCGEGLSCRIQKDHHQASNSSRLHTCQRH
Fibroblast growth factor 10 (Homo sapiens), sequence (O15520 whole entry, looked up): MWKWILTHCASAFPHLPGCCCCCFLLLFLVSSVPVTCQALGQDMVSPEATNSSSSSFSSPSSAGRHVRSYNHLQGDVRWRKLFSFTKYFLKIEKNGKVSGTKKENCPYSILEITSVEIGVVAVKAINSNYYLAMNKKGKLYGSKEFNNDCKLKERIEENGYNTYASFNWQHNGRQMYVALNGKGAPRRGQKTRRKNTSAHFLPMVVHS
Left-right determination factor 2 (Homo sapiens), sequence (O00292 whole entry, looked up): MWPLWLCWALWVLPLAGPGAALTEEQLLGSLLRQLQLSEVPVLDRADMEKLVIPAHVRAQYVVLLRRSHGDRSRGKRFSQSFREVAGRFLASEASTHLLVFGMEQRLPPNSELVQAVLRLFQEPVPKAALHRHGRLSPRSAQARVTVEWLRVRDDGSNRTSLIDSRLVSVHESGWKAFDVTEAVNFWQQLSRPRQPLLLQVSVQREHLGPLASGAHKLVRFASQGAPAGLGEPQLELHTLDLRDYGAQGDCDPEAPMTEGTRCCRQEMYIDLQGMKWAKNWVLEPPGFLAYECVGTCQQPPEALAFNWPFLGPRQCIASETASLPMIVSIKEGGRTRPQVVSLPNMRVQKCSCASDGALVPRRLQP
Follistatin-related protein 3 (Homo sapiens), sequence (O95633 whole entry, looked up): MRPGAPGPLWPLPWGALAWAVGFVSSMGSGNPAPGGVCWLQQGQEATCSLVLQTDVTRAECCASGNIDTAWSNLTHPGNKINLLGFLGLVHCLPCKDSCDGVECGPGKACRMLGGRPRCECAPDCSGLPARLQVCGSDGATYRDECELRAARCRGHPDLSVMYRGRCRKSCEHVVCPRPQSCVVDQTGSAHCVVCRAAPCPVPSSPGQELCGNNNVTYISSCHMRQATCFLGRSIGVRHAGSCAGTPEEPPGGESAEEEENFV
Alpha-bungarotoxin (Bungarus multicinctus), sequence (P60615 whole entry, looked up): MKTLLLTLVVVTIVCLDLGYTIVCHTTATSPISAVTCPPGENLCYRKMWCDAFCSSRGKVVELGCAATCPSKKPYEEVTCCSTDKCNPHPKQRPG

As for `CC(C)c1ccc(NN2C(C(O)C3=C[C@H]4C[C@@H](C3)C4(C)C)C=CC3C(=O)N(c4ccccc4)C(=O)C32)cc1` (stereo not given in full), the composite z-score came to 0.969 in [1]; 0.886 in test [2]; 0.665 in test [3]; 0.409 in test [5]; 0.577 in test [6]; 0.366 in test [7]. The composite z-score in test [8] was determined as 0.827; in [9], 0.245; in test [10] it was 0.829; in test [11], 0.796; in test [13] it was 0.368; in test [14], 2.46. Besides, the composite z-score was determined as 0.977 in test [15]; 0.0403 in [16]; 0.907 in [17]; 2.06 in test [18]; 1.54 in test [19]; 1.64 in [20]. For the same molecule, the z-score in [4] is -0.0409 (inactive); in test [12], -0.637.
`CC(C)(C)OC(=O)N1[C@@H](C=C(Br)Br)COC1(C)C`: the composite z-score is 0.395 in test [1]; -0.16 in [2]; -0.282 in [3]; 0.382 in test [5]; 0.901 in test [6]; 0.614 in test [7]. In addition, the composite z-score in test [8] was 0.164; in test [9], 0.393; in test [10], 0.29; in test [11], 0.943; in [13], 0.514; in test [14], -0.177. Also, the composite z-score in [15] is -0.41; in [16], -0.0944; in test [17] it was -0.167; in test [18] it was 0.0051; in test [19], 1.29; in test [20] it was 0.398. For the same molecule, the z-score is 0.104 (inactive) in test [4] and -0.213 in test [12].
For `COC(=O)[C@@]1(Cc2ccc(F)cc2)[C@H]2c3cc(C(=O)N4CCCC4)n(Cc4ccc(C(F)(F)F)nc4)c3C[C@H]2CN1C(=O)c1ccccc1`, the composite z-score in test [1] amounted to 0.513; in test [2], 0.16; in [3], 1.33; in test [5] it was 0.472; in [6], 1.3; in test [7], 0.643. In addition, the composite z-score in test [8] was 1.19; in test [9], -0.417; in test [10], 0.843; in test [11], 1.18; in [13], 0.0089; in test [14] it was 2.16. For the same molecule, the composite z-score in [15] is 0.557; in test [16], 0.106; in test [17], -0.382; in [18], -1.06; in [19], 0.873; in [20] it was 0.615. Moreover, the z-score in test [4] was -0.375 (inactive); in test [12], -2.15.
`CC[C@@H]1C=C(C(=O)O)[C@H](c2cccc(Cl)c2)N1S(=O)(=O)c1ccc(C)cc1`: the composite z-score in [1] was 0.514; in test [2] it was 0.472; in [3] it was 0.692; in test [5], 0.0519; in test [6], 0.46; in test [7], -0.527. Besides, the composite z-score in test [8] was -0.614; in test [9], -0.785; in test [10], 0.414; in test [11] it was 1.2; in [13], -0.8; in [14] it was 0.875. For the same molecule, the composite z-score in test [15] is 0.0755; in [16] it was -0.0758; in test [17], 0.14; in test [18] it was 0.527; in test [19], 1.09; in test [20] it was 0.105. Also, the z-score in test [4] was 0.608 (inactive); in test [12], -0.54.
For the molecule `COC(=O)[C@@]1(Cc2ccc(F)cc2)[C@H]2c3cc(C(=O)N(C)C)n(Cc4ccsc4Br)c3C[C@H]2CN1C(=O)c1ccccc1`, the composite z-score in test [1] came out at 1.3; in [2] it was 2.31; in test [3], 1.36; in test [5] it was 1.16; in test [6], 0.0579; in test [7], 1.51. The composite z-score is 0.369 in test [8]; 0.0249 in test [9]; 0.5 in test [10]; -0.468 in test [11]; 0.648 in test [13]; 2.16 in test [14]. Further, the composite z-score in test [15] was 0.981; in [16], 1.37; in test [17] it was 2.15; in [18], -0.0209; in test [19], 1.53; in [20] it was 0.427. For the same molecule, the z-score was -3.81 (inactive) in test [4] and -0.787 in test [12].
